Experimental data as given in PubChem BioAssay AID2174 (The Scripps Research Institute Molecular Screening Center, 2009).
Hit rate of the full screen: of about 320,000 compounds, about 500 (0.16%) were called active. Many of the other results were omitted from the sample, so actives are more common in it than they were. Unmarked numbers belong to inactive results.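 How the source made its calls: active means inhibition above the mean of all tested compounds plus 3 SD, set per campaign (cut at about 14% in these data); inactive means the rest.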

What follows are compounds tested against Acyl-protein thioesterase 1 (Homo sapiens) (UniProt O75608) (assay: LYPLA1 inhibitors, primary screen, counter-screen for PME1 inhibitor project, biochemical, fluorescence polarization, FP-Rh probe ABPP (AID 2174;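 further: inhibitors block serine hydrolase probe labeling of LYPLA1 so polarization falls; 0% = enzyme with DMSO and 100% = wells lacking LYPLA1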)). Details: recombinant LYPLA1, FP-Rh probe fluorescence polarization; at 5.9 µM; hits give high values.
Chain of Acyl-protein thioesterase 1 (Homo sapiens) (O75608 whole entry, looked up): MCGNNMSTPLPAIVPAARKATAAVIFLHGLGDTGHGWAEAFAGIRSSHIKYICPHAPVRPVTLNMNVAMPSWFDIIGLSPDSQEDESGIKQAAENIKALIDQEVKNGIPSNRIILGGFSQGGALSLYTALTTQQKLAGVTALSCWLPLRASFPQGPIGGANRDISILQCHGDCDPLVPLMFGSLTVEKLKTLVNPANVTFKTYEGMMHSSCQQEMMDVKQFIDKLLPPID

Question: Which inhibition does the source give for `O=C1COc2ccc(NC(=O)N3CCN(c4ccc(F)cc4)CC3)cc2N1` here?
Answer: Its inhibition is -0.21%.

Question: With `Cc1ccc(N(CC(=O)NC2CCCCC2)C(=O)CCCC(=O)Nc2ccccn2)c(C)c1` as the compound, how does the inhibition read?
Answer: The inhibition was -5.08%.

Question: For `CC(C)c1ccc(S(=O)(=O)N2CCN(C(=O)CN3C(=O)NC(C)(c4ccccc4)C3=O)CC2)cc1` (stereo unspecified), which inhibition is on record?
Answer: The inhibition was 0.26%.

Question: With `CCn1c(SCc2ccccc2)nc2cc(OC)c(OC)cc2c1=O` as the compound, how does the inhibition read?
Answer: The inhibition was -1.81%.

Question: For `CC(C)(C)c1ccc(CCC2OCC(CN3CCOCC3)O2)cc1` (stereo unspecified), which inhibition is on record?
Answer: The inhibition was -1.79%.

Question: For `O=C(COC(=O)CCOc1ccccc1)Nc1cc(S(=O)(=O)N2CCCCC2)ccc1Cl`, which inhibition is on record?
Answer: The inhibition was -5.97%.

Question: How did the inhibition turn out when `O=C(COc1ccc2ccccc2c1)N1CCN(C(=O)c2cccs2)CC1` was run?
Answer: Its inhibition is 1.27%.

Question: Which inhibition does the source give for `O=C(NCCCN1CCCCC1)C1CCCN(c2ncnc3c2nc2n3CCCCC2)C1` (stereo unspecified) here?
Answer: Its inhibition is 4.5%.

Question: How did the inhibition turn out when `CC1=C(C)C(=O)OC(C(C)C2CCC3C4CC=C5CC(OC6OC(COC7OC(CO)C(O)C(O)C7O)C(O)C(O)C6O)CC(O)C5(C)C4CCC23C)C1` (stereo unspecified) was run?
Answer: Its inhibition is -11.7%.

Question: Which inhibition does the source give for `CCCCN1C(=O)/C(=C2/Sc3ccc(Cl)cc3N2CC)SC1=S` here?
Answer: The inhibition was 2.19%.

Question: Which inhibition does the source give for `O=C(c1ccco1)N1CCN(CC(=O)N(C2CCCCC2)C2CCS(=O)(=O)C2)CC1` (stereo unspecified) here?
Answer: Its inhibition is 5.75%.

Question: With `CC(=O)N1C(C)c2ccccc2C(C)(C)CC12CCCCC2` (stereo unspecified) as the compound, how does the inhibition read?
Answer: Its inhibition is 0.06%.

Question: Which inhibition does the source give for `O=c1[nH]n(-c2ccc([N+](=O)[O-])cc2)c(=O)c2ccccc12` here?
Answer: Its inhibition is 22.9% (active).

Question: For `O=C(c1ccc(-c2ccccc2)cc1)C1CCCN(C(=O)c2cncs2)C1` (stereo unspecified), which inhibition is on record?
Answer: Its inhibition is 24% (active).

Question: With `COc1ccc(S(=O)(=O)N/N=C\c2ccc(OC)c(COc3ccc(C)cc3[N+](=O)[O-])c2)cc1` as the compound, how does the inhibition read?
Answer: Its inhibition is 3.24%.

Question: For `CCN(Cc1ccccc1)S(=O)(=O)c1cc(C(=O)O)ccc1OC`, which inhibition is on record?
Answer: The inhibition was -4.32%.

Question: With `COC(=O)[C@@H]1CC[C@H](C)[C@@H](c2ccc(C)cc2)N1C(=O)c1ccc(/C=N/O[C@H](C)c2cn([C@@H]3COC[C@H]3O)nn2)cc1` as the compound, how does the inhibition read?
Answer: The inhibition was -1.13%.

Question: With `CCOc1ccc(-n2cnnn2)cc1S(=O)(=O)N1CCC(C)CC1C` (stereo unspecified) as the compound, how does the inhibition read?
Answer: The inhibition was 3.81%.

Question: For `Cc1cccc(N2CCN(C(=O)CN(C)S(=O)(=O)c3ccc4c(c3)CCC(=O)N4)CC2)c1C`, which inhibition is on record?
Answer: The inhibition was 16.5% (active).

Question: `CCCc1ccc(OCC(O)CN2CCN(C(=O)OCC)CC2)cc1` (stereo unspecified) was tested. Which inhibition did it give?
Answer: Its inhibition is 2.73%.

Question: `CCCN(CCC)C(=O)C1c2ccccc2Oc2ccccc21` was tested. Which inhibition did it give?
Answer: The inhibition was -1.51%.

Question: With `COc1ccc(-c2nc(CS(=O)CC(=O)NCc3ccccc3)c(C)o2)cc1OC` (stereo unspecified) as the compound, how does the inhibition read?
Answer: The inhibition was -1.5%.

Question: Which inhibition does the source give for `C=CCSC(CC)(CC)C(N)=O` here?
Answer: The inhibition was 6.47%.

Question: How did the inhibition turn out when `O=C(CSc1nnc(-c2ccoc2)o1)N1CCOCC1` was run?
Answer: The inhibition was -2.17%.

Question: `O=C(N/C(=C\c1ccc(F)cc1)C(=O)N1CCCCCC1)c1ccccc1` was tested. Which inhibition did it give?
Answer: Its inhibition is -1.76%.

Question: For `O=C(Cc1ccccc1F)NC1CCSc2ccccc21` (stereo unspecified), which inhibition is on record?
Answer: Its inhibition is -2.96%.

Question: For `COCCNc1nc2nonc2nc1N1CCCC1c1nccs1` (stereo unspecified), which inhibition is on record?
Answer: Its inhibition is 1.24%.

Question: For `Cc1ccccc1C(=O)NC(=S)NC1CC1`, which inhibition is on record?
Answer: The inhibition was -2.2%.

Question: How did the inhibition turn out when `Cc1ccc(NC(=O)NNC(=O)c2sccc2-n2cccc2)cc1` was run?
Answer: The inhibition was -1.32%.

Question: `COc1ccc(/C=C(\NC(=O)c2ccccc2)C(=O)NCCN2CCOCC2)cc1OC` was tested. Which inhibition did it give?
Answer: Its inhibition is -3.08%.

Question: Which inhibition does the source give for `CCCCc1nc2cc(C(=O)N3CCCCC3CCO)ccc2o1` (stereo unspecified) here?
Answer: The inhibition was -0.28%.

Question: For `CCOC(=O)C1=C(CC)Nc2ccccc2N=C1NC(=O)c1cccc(S(=O)(=O)N2CCCC2)c1`, which inhibition is on record?
Answer: Its inhibition is -0.79%.

Question: For `CSc1nc(-c2ccccc2)nc(C(Cl)Cl)n1`, which inhibition is on record?
Answer: The inhibition was 3.5%.

Question: With `CCC(Cc1ccccc1)NC(=O)C1CCCCC1` (stereo unspecified) as the compound, how does the inhibition read?
Answer: Its inhibition is -0.48%.

Question: For `COc1ccc(C2CC(c3cccs3)Nc3nnnn32)cc1` (stereo unspecified), which inhibition is on record?
Answer: Its inhibition is 0.92%.

Question: With `CCc1noc(C)c1C(=O)N1CCN(S(=O)(=O)c2cccc(C(F)(F)F)c2)CC1` as the compound, how does the inhibition read?
Answer: The inhibition was -4.37%.

Question: Which inhibition does the source give for `CCOc1ccc(S(=O)(=O)N2CCCCC2)cc1NC(=O)CN1CCCC1c1cccs1` (stereo unspecified) here?
Answer: Its inhibition is -2.05%.

Question: For `CC(=O)Nc1ccc(N2C(=O)C3C4CC(=O)C(c5ccccc54)C3C2=O)cc1` (stereo unspecified), which inhibition is on record?
Answer: The inhibition was 1.72%.

Question: With `CCn1cc(CN2CCC(C(=O)Nc3cccc(-c4cccc(Cl)c4)c3)CC2)c(C)n1` as the compound, how does the inhibition read?
Answer: The inhibition was -1.53%.

Question: How did the inhibition turn out when `Cc1cccc(N2CCC(NCc3c(C(=O)N4CCCCC4)nc4c(C)cccn34)CC2)c1` was run?
Answer: The inhibition was 0.61%.

Question: For `CCOC(=O)c1nnn2c1nc(N1CCN(c3ccccc3)CC1)c1ccccc12`, which inhibition is on record?
Answer: Its inhibition is -0.46%.

Question: How did the inhibition turn out when `Cc1ccc(NC(=O)c2ccc(CSc3ncnc4nc[nH]c34)cc2)c(C)c1` was run?
Answer: The inhibition was -1.38%.

Question: `O=C(CCCn1c(=O)c2sccc2n(CC(=O)NCC2CCCO2)c1=O)NCc1ccco1` (stereo unspecified) was tested. Which inhibition did it give?
Answer: Its inhibition is 4.84%.

Question: How did the inhibition turn out when `Cc1ccc(S(=O)(=O)N2CCC(C(=O)N[C@@H](C)C(=O)NCc3ccccc3)CC2)cc1` was run?
Answer: The inhibition was -4.86%.

Question: Which inhibition does the source give for `Cc1ccsc1/C=C1\SC(N2CCOCC2)=NC1=O` here?
Answer: Its inhibition is -3.19%.

Question: How did the inhibition turn out when `CCCCn1c(N)c(N(CCC(C)C)C(=O)c2ccc(COc3ccccc3)o2)c(=O)[nH]c1=O` was run?
Answer: The inhibition was 2.38%.

Question: With `Cc1ccc(OCc2cc(C(=O)N(C)CCc3ccccc3)no2)cc1C` as the compound, how does the inhibition read?
Answer: The inhibition was 2.48%.

Question: Which inhibition does the source give for `CC[N+](C)(CC)CCC[n+]1c(-c2ccccc2)c2cc(N)ccc2c2ccc(N)cc21` here?
Answer: Its inhibition is 60.1% (active).

Question: How did the inhibition turn out when `C=CCNC(=S)NNC(=O)c1cc(Cl)ccc1OC` was run?
Answer: Its inhibition is 1.08%.

Question: With `CC(C)CC1(C(=O)NCc2ccccn2)C=CCN1C(=O)c1ccccc1` (stereo unspecified) as the compound, how does the inhibition read?
Answer: The inhibition was 0.98%.

Question: Which inhibition does the source give for `COc1cccc(/C=C/C(=O)OCC(=O)N2CCCc3ccccc32)c1` here?
Answer: The inhibition was -0.36%.

Question: For `COc1ccc(-c2nc(CS(=O)CC(=O)NCc3ccccn3)c(C)o2)cc1` (stereo unspecified), which inhibition is on record?
Answer: Its inhibition is 25% (active).

Question: With `O=C(Nc1nnc(C2COc3ccccc3O2)o1)c1ccc(F)cc1` (stereo unspecified) as the compound, how does the inhibition read?
Answer: The inhibition was -3.93%.

Question: With `COc1ccc(CCNC(=O)CSc2nc(-c3ccc(OC)c(OC)c3)ccc2C#N)cc1` as the compound, how does the inhibition read?
Answer: Its inhibition is -12.1%.

Question: `CCOc1ccc(C(=O)NC(=S)Nc2ccc(N3CCOCC3)c(Cl)c2)cc1[N+](=O)[O-]` was tested. Which inhibition did it give?
Answer: Its inhibition is 19.9% (active).

Question: How did the inhibition turn out when `C=CCNC(=O)c1sc(SC)cc1-c1ccc(Cl)cc1` was run?
Answer: Its inhibition is 21.3% (active).
